Data reported in ChEMBL document CHEMBL4513216, “Probing the Open Global Health Chemical Diversity Library for Multistage-Active Starting Points for Next-Generation Antimalarials” (ACS Infect Dis, 2020).
The campaign covered roughly 68,000 compounds. About 2,700 (4%) showed an effect of 50% or more. The sample as a whole holds a higher share of strong results than the screen did.

These molecules were tested on Plasmodium berghei (assay: Screen against P. berghei liver stage (PbLuc), transformed with Luciferase, at 2uM). Conditions: tested at 2 uM.
Assay type: functional, HepG2

| Compound | INHIBITION [%] |
| --- | --- |
| O=C(O)c1cc(-c2cccs2)nc2c(Br)cnn12 | -11.83 |
| COCCNC(=O)Cn1c(C)cc2nc(SC)n(CC(C)C)c(=O)c21 | -24.15 |
| Cc1ccc(CC(=O)N2CCCC(n3nc(C)cc3C)C2)cn1 (centres undefined) | 5.59 |
| CN(Cc1noc(C2CC2)n1)C1CCCN(c2cccnn2)C1 (centres undefined) | -13.24 |
| NC(=O)C1CN(C(=O)Nc2cc(Cl)cc(Cl)c2)CCO1 (centres undefined) | 80.56 |
| CCCS(=O)(=O)NC(=O)c1ccc(-n2nc(C)cc2C)cc1 | 59.04 |
| Cc1cc(C2CCCN2CCCc2nc3ccccc3o2)on1 (centres undefined) | -27.69 |
| CCOc1ccc(C(F)(F)F)cc1NC(=O)NCc1noc(C)n1 | -40.82 |
| Cc1ncsc1-c1nc(Cc2cccs2)nn1C1CCN(C)CC1 | 43.44 |
| CCc1cnc(CN(C)C2CCN(CCc3cccs3)C2)o1 (centres undefined) | 66.97 |
| COc1cc2c(cc1CN1CCc3sccc3C1C)OCCO2 (centres undefined) | 18.06 |
| COc1ccc(-c2nc(C(=O)NCC3CCOC3)cs2)cc1OC (centres undefined) | 60.09 |
| Cc1cc(CNC2CCCN(Cc3noc(C4CC4)n3)C2)on1 (centres undefined) | 7.01 |
| CC(C)(C)CC(=O)Nc1ncn(CC(=O)NCc2ccccc2)n1 | -34.98 |
| CCc1cc(CN2CCCCC2c2ccc(F)cc2)on1 (centres undefined) | -19.3 |
| c1cc(CN2Cc3nccn3CC(Cn3cncn3)C2)ccn1 (centres undefined) | -6.68 |
| Cc1ccc(NC(=O)N(CCO)CCO)c(OCc2ccccc2)c1 | 68.73 |
| CCc1cnc(CN(C(C)=O)C2CCN(CC(=O)N3CCCC3)C2)o1 (centres undefined) | 75.98 |
| O=C(COCC1CC1)Nc1ncccc1O | 25.23 |
| CCn1c2c(ccc1=O)CC(N)CC2 (centres undefined) | 13.38 |
| O=C(CN1CCCCC1)Nc1cc(C(F)(F)F)ccc1-n1cccc1 | 18.54 |
| COCCN(CC(F)F)c1cc(COC)nc2ncnn12 | 69.52 |
| Cc1ccoc1C(=O)N1C[C@@H]2[C@@H](C1)OCC(=O)N2Cc1cccnc1 | -2.91 |
| C[C@@H]1CN(Cc2ccccc2)CCN1C(=O)NCc1nccs1 | 14.83 |
| CN(C)CCN1C(=O)CC[C@@H]2[C@H]1CCN2C(=O)c1ccc(C#N)cc1 | 33.35 |
| COCC(=O)N1C[C@H]2CNC[C@@]2(C(=O)NCc2nc(C)cc(C)n2)C1 | 67.44 |

| Compound | INHIBITION [%] |
| --- | --- |
| COc1ccc(-c2ccc(C(=O)NS(C)(=O)=O)c(F)c2)c(F)c1 | -27.53 |
| Cc1[nH]c2c(C)ccc(C)c2c1CC(=O)NCCCNc1cccnc1 | -10.38 |
| Clc1ccccc1OCCc1cc(C2CCNC2)n[nH]1 (centres undefined) | 16.14 |
| CN(C(=O)c1cc(F)ccc1F)[C@@H]1CC[C@@H](O)[C@@H]1O | 41.21 |
| O=S(=O)(NCC1(c2cccs2)CCOCC1)c1ccc2c(c1)OCCO2 | -12.08 |
| CCOc1ccc(C(=O)N(CCOC)Cc2c(C)nn(CC)c2C)o1 | 65.1 |
| Cc1nc2sccn2c1C(=O)N1CCc2c(nc(N(C)C)[nH]c2=O)C1 | 68.02 |
| Cc1nccn1C1CCCN(C(=O)c2cc3ccccc3[nH]2)C1 (centres undefined) | -43.41 |
| O=C(CCc1ccc(C(F)(F)F)cc1)N1CCCS1(=O)=O | -24.72 |
| Cc1cc(CN2C[C@H](N3CCOCC3)[C@@H]3OCCC[C@@H]32)oc1C | -0.23 |
| CC(c1nc(C2CC2)no1)N1CCN(Cc2nnc(C3CC3)o2)CC1 (centres undefined) | 49.01 |
| CC(C)Cc1nc(CS(=O)(=O)c2ccccc2)no1 | -5.66 |
| CSCC(C)(O)CNS(=O)(=O)c1cccc(C)c1 (centres undefined) | 9.27 |
| CC(C)N1CCc2c(c(COc3cccnc3)nn2CC2CC2)C1 | -0.59 |
| Cc1nc(N2CCOCC2)nc2c1CCN(C(=O)NC1CCCC1)CC2 | 51.57 |
| Cc1cnc(C(=O)N2CCC3(CC2)CC(c2ccccc2)C(=O)N3)cn1 (centres undefined) | -6.21 |
| CCN(Cc1ccncc1)C1CCCN(C/C=C/c2ccc(F)cc2)C1 (centres undefined) | 27.95 |
| CN(C)c1cc2c(nn1)CCN(C(=O)C1Cc3ccccc3O1)C2 (centres undefined) | 11.24 |
| CO[C@@H]1CCC[C@@H](N(C)C(=O)c2cc(F)ccc2F)[C@H]1O | 53.16 |
| COc1cccc(OCC(=O)N(C)c2cccnc2N(C)C)c1 | -3.66 |
| CCc1nc(CN(C(C)=O)C2CCN(CCc3cnn(C)c3)C2)no1 (centres undefined) | -10.66 |
| COCCc1noc(CNC(=O)C2CC(=O)N(C(C)(C)C)C2)n1 (centres undefined) | -28.97 |
| CCc1n[nH]c(C2CN(C(=O)c3ccc4c(c3)COC4)CCO2)n1 (centres undefined) | -0.99 |
| Cc1cc(C(=O)N(C)Cc2cccs2)nc(N2CCCC2)n1 | 50.9 |
| CCNC(c1cccnc1)c1ccc(F)c(C)c1 (centres undefined) | 1.61 |
| CC(=O)c1cccc(OCCCC(=O)N(C)Cc2cnc(C)s2)c1 | -37.03 |

| Compound | INHIBITION [%] |
| --- | --- |
| Cc1cccc(CN2CCCC2c2cccc(CCC(=O)O)n2)c1 (centres undefined) | -46.81 |
| COc1ccc(N2CCC(N3C[C@H](NC(C)=O)[C@@H](C(C)C)C3)CC2)cc1 | 55.36 |
| CS(=O)(=O)N1CCN(c2cc(-n3cccc3)ncn2)CC1 | 19.08 |
| Nc1nc(CN2CCN(c3nccs3)CC2)cs1 | -4.26 |
| CO[C@H]1COCCN(C(=O)c2cc(C)oc2C(F)(F)F)C1 | 35.89 |
| CCc1c(C)[nH]c(C(C)(C)N)nc1=O | -33.81 |
| CCOc1cccc(C(=O)N2CCN(c3nccc(OC)n3)CC2)c1 | 8.37 |
| Cc1nc(CN2C[C@@H]3COC[C@]3(COCC(=O)N(C)C)C2)cs1 | 23.09 |
| CCOC(=O)c1nc(CN2CCC(NC(=O)C(C)C)CC2)cs1 | -3.25 |
| CN(Cc1nnnn1C1CC1)c1cccc2ccccc12 | 4.86 |
| Cc1ccc(CN2CC[C@H]3C[C@H](C(=O)N(C)C)O[C@H]3C2)cc1 | 22.5 |
| NC(=O)NCC(=O)N1CCC(c2cc(-c3ccccc3Cl)n[nH]2)CC1 | 39.65 |
| Cc1nocc1C(=O)N1CCc2c(CN(C)C)nn(C)c2C1 | 51.81 |
| c1cnc(N2C[C@H]3CN(CC4CCOC4)C[C@H]3C2)nc1 (some centres undefined) | 55.44 |
| O=C(NCc1cccs1)[C@H]1CC[C@@H]2[C@@H](CCN2c2ncccn2)O1 | -23.39 |
| CN(Cc1ccco1)Cc1cnc2n1CCN(S(C)(=O)=O)CC2 | 9.1 |
| O=C1NCCN1C1CCCN(Cc2coc(-c3ccc(F)cc3)n2)C1 (centres undefined) | 60.21 |
| CCc1ccccc1C(=O)N1CCCC1CC(=O)c1cnn(C)c1 (centres undefined) | -7.41 |
| Cn1c(CCNC(=O)Nc2cn[nH]c2)nc2ccc(F)cc21 | 55.36 |
| CC(C)c1cc(C(=O)NCC2CCCN(C(C)C)C2)n(C)n1 (centres undefined) | 48.04 |
| O=C1[C@@H]2CCN(C3CCOCC3)C[C@@H]2OCCN1Cc1cccnc1 | 4.08 |
| CCC(=O)Nc1ccc2c(c1)C1(CCOCC1)CN2CCF | -24.5 |
| COc1ccc(-c2nc(C3CCNCC3)cc3c2ncn3C)cc1 | -0.45 |
| COC(=O)[C@H]1C[C@@H](O)CCN1S(=O)(=O)c1ccc(F)cc1F | 16.25 |
| CN(C)C(=O)[C@H]1CCS(=O)(=O)[C@@H]2CN(c3ncc(F)cn3)C[C@H]12 | 32.26 |
| CCn1c(C2CCN(C(=O)c3cc(CC(C)C)no3)CC2)nn(C)c1=O | 51.31 |

| Compound | INHIBITION [%] |
| --- | --- |
| CCOC(=O)Cc1csc(NC(=O)c2cc(=O)c(OC)c[nH]2)n1 | -5.51 |
| Cc1c(NC(=O)NC2CCOCC2)cccc1C(=O)N1CCCC1 | 48.39 |
| CC(=O)N1CC2(CCN(C(=O)c3ccc4c(c3)OCCO4)CC2)C1 | 65.54 |
| CC(C)NC(=O)N1CCC2(CC(C(=O)NCc3cccnc3)=NO2)C1 (centres undefined) | -7.01 |
| c1ccc2sc(CN3CCOC(Cn4cccn4)C3)nc2c1 (centres undefined) | -88.54 |
| Nc1cc2c(nn1)CCN(C(=O)CC1CCCCC1)C2 | 38.76 |
| COCCN1CCO[C@@H]2CN(C(=O)Cc3ccc(F)cc3)CC[C@@H]2C1 | 3.72 |
| Cn1c(CN2CCOC[C@H]2c2nc(C(C)(C)C)co2)nc2ccccc21 | -39.35 |
| CCNc1cc2c(nn1)CCN(C(=O)c1ccc3c(c1)OCO3)C2 | -17.37 |
| Cn1cc(C2CCCN2C(=O)COCCOc2ccccc2)cn1 (centres undefined) | -24.75 |
| Cn1cc(CN2CC[C@H](O)[C@@H]2Cc2ccncc2)cn1 | 23.94 |
| Cc1cnn(CC2CCCN2C(=O)c2cccc(-n3ccc(C)n3)c2)c1 (centres undefined) | 23.42 |
| CCc1cnc(C)nc1NCCN1CCCCCC1 | 7.08 |
| CCN(CC)CCN(CC(C)C)c1cc(C(F)(F)F)nc2ncnn12 | -13.12 |
| CCN(CCn1cccn1)Cc1nc(-c2ccoc2)oc1C | -16.71 |
| COCC(=O)NC[C@H]1C[C@@H]2CCN1C[C@@H]2c1cc(-c2cccs2)nn1C | 27.65 |
| CCCn1ncc(C(=O)NC(C)c2c(C)nn(CC)c2C)c1C (centres undefined) | -21.14 |
| CN1C(=O)C2(CCCN(C(=O)c3cccnc3O)C2)c2ccccc21 (centres undefined) | -23.27 |
| COC1CN(C(=O)NC2CCCC2)CCC(=O)N(C)c2ccccc21 (centres undefined) | 15.96 |
| CN(C)C(CNCc1nc(-c2ccsc2)no1)c1ccsc1 (centres undefined) | 6.82 |
| O=C(c1ccc[nH]1)N1CCN(C(c2ccccc2)C(F)(F)F)CC1 (centres undefined) | 11.88 |
| Cc1nnc(NC(=O)CN2CCCC2c2noc(C3CC3)n2)s1 (centres undefined) | -32.11 |
| O=C(C1CCCOC1)N1CCCc2ccccc21 (centres undefined) | 53.29 |
| Cc1ccccc1CC(C)NC(=O)Nc1cnn(CC(N)=O)c1 (centres undefined) | 81.1 |
| Cc1noc([C@H]2C[C@@H]3CCN(C(=O)N(C)C)C[C@H]3O2)n1 | -7.58 |
| CCn1nc(C)c(C(C)NC(=O)c2cnc(N(C)C)nc2C)c1C (centres undefined) | -12.22 |
